Among the data in the supplement of paper PMC6555819 are PBM binding z-score values, retold here.

For this test, the system named is PPARa:RXRa (NR concentration 270 nM, RXRa partner concentration 90 nM). Briefly: PBM binding z-score (relative to random genomic background probes); higher = stronger binding; sequences stand for … in GC…GCGATTGACAGCGTAGAATGAAGG
On the procedure: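 Protein-binding microarray (Agilent 4x180K custom design, double-stranded 60-nt probes: 5' GC cap, 34-nt variable region, 24-nt constant primer region; full probe sequence given). Purified or IVT nuclear receptor:RXRα heterodimers (3:1 NR:RXRα, mostly 270:90 nM) or homodimers were incubated for 1 h in PBS with 2% milk and no ligand, then detected with Alexa488 antibodies. Fluorescence from o1-orientation probes (~5 replicates averaged) was converted to z-scores against 500 random hg19 background probes. Variable regions are seed direct-repeat (DR0–DR5) sites, all their single-nucleotide variants and half-site ablations.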
Turning to ATCGAAAGGTCGTGAGGTAAGTATACAGAAAGGC, the PBM binding z-score is 5.23.

On to TCTAGTTGGTCTAAGGTCACACACTCGAAATGCG, for which the PBM binding z-score came to 4.7.

With ACTTACGGCTCAACGAGGTTATAGCACGCGTATA, the PBM binding z-score came to 0.734.

The sequence AGAATGAGATTACCAAAGATCAGGGAAACGCTTG returned a PBM binding z-score of -0.285.

On to CAAACTAGTTCAAGAGGTCAAAGTCCGCTTCCCG, for which the PBM binding z-score was found to be 5.38.

AACGAAAGGTCGAAGGTGAGTATACCCACCCGAA: the PBM binding z-score worked out at 4.89.

TCTTGTAGATCGATAGAGGTTAAGAAAGTGCGCT came in with a PBM binding z-score of 1.48.

In the case of CCTTACGGGTCCCTCCAGGTTATAGCATCGGAGT, the PBM binding z-score was -0.0853.

CGAACAAGGTCACCAGGACAGTGAAGAGGTTGGA showed a PBM binding z-score of 6.12.

CGAACTAGGTCGCCAGGACAGTGAAGAGGTTGGA registered a PBM binding z-score of 2.09.

On to CCTACTGGGTCACGAAAGGTCATTGATTCAGTGA, for which the PBM binding z-score worked out at 6.44.

In the case of AGAATGAGGTCATTAAGATCAGGGAATTGCGGTC, the PBM binding z-score is 6.05.

In turn, AGTCAAAGTTCATCTAGGTAACATAAGATATGCT returned a PBM binding z-score of 5.11.

With CGTCCAAGGTCAAGGTCAATGAAAGAGACTCGAA, the PBM binding z-score was determined as 6.

Take CCGACTGGGGCAAGGTCACCATAACGCACAGCCA: the PBM binding z-score is 4.2.

In turn, CCTACGGGGCCACGAAAGGTCATTGATTCAGTGA returned a PBM binding z-score of 4.69.

Regarding TGTCAAAGTTCAAAGGTGACGTAAGTATCCACAC, the PBM binding z-score was 6.09.

With CCTACTGGGCCAAAAAGTTCATTGATGCCGATAA, the PBM binding z-score was 1.72.

Consider ATATGTAGGTTAGCTGGGGTCCTTCAGACTAGGC, for which the PBM binding z-score was 2.78.

For ACTCGGATGACAAAGGTCAGAGCTACGCCAGTGA, the PBM binding z-score is 4.38.

With TCTAGTTGGTCACGGAGGTCACAAACGACGGGTA, the PBM binding z-score stood at 3.87.

Turning to CGTCAAAGTTCAACTAAGGTCACGTAAAGCACGC, the PBM binding z-score amounted to 6.28.

Turning to ATATGTAGTTTATCGGGTCATTCAGTTTGCGCAT, the PBM binding z-score was 3.2.

On to AGAATGAGGTTACCAAAGGTCAGGGAAACGCTTG, for which the PBM binding z-score came to 5.55.

Consider CCTACTCGGCCAAAAAGGTCATTGATGCCGATAA, for which the PBM binding z-score is 4.87.

As for GCTAGTTGGTCAGTAAAATGTCACACACCGGTCG, the PBM binding z-score was -0.0403.

ATCTCTAGGTTAAGATAGTTCAGTGAATGCAAAT: the PBM binding z-score was 1.77.

AGTCAAAGTGCATCTAGGTAACGTAAGATATGCT displayed a PBM binding z-score of 1.21.

CGAACAAGGTCATTGACAGGACAGTGAATAGTAA: the PBM binding z-score turned out to be 5.93.

ATTTGTAGGTTACATCCGGGTCATTCAGGCTATG yielded a PBM binding z-score of 4.12.

As for ACTTACGGGTCAACGAGGTCATAGCACGCGTATA, the PBM binding z-score was found to be 6.12.

Sequence CCGAGTAGGTTACGAGGGGTCATTCAGTGCGAAT displayed a PBM binding z-score of 5.09.

ACTTACGGGTCTACGAGGTTATAGCACGCGTATA returned a PBM binding z-score of 1.2.

In the case of ATCGAAAGGTCCAAGGTGAGTATACCCACCCGAA, the PBM binding z-score was found to be 0.771.

As for CCTACTGGACCAAGGTCATTGATCAGTCAAAGCA, the PBM binding z-score stood at 3.97.

On to ATATGTAGGTTAGCTGGGGTCATTCACACTAGGC, for which the PBM binding z-score turned out to be 5.22.

On to ATCGAAAGGTCGACGAGGTGAGTAAACACCGTTT, for which the PBM binding z-score was found to be 4.51.

Turning to GCTTACGGGTCCAAGGTTATAGCATGAATAGAAT, the PBM binding z-score was determined as 1.78.

Regarding CGTCCAAGGTCACGGTCAGTGAAAGAGACTCGAA, the PBM binding z-score was found to be 6.27.

As to CCTTACGGGTTACTCCAGGTTATAGCATCGGAGT, the PBM binding z-score was 1.45.
